Experimental data published in publication PMC12864922, “TDP-43 directly inhibits mRNA accumulation in neurites through modulation of mRNA stability”.
Over roughly 9,900 sequences, “r (bound/input frequency ratio)” has its median near 0.7; the highest 2% begin near 6.5. The entries come from a sample that favours the highest values as a whole.

B1: ENSMUSG00000022095.41|Fam160b2|101:105 (ssRNA)
RNA: GGGAGUUCUACAGUCCGACGAUCGCUUCGAUAUCCGCAUGCUAUGAGGUUUCAAGGAGGUGCUGGCUCCUAAGGCAGUGGUAUUCUUGGAGCCUUUUAGAGGAGCUAGAGGAUGGCCAGUGAGCGCCUAGAUGCUGCCCUGCAACACAUGCGUGACUAUCUCUGCUAUAUUGUGACCAGGGCCACAACAUGAGACAACUCCAGGGGCCAGGGAGAUGAACUGCUGUCUUUGAGGCUGGCUAAAAAAACAAUCCAGUCCAGAGAGAUGGGGAGGGGGGGAGCAAGAACCCUGUCUGUUACAUUACUCUUGCGGUCGCACUAGUGUGGAAUUCUCGGGUGUCAAGG
B2: ENSMUSG00000031028.396|Tub|202:206 (ssRNA)
RNA: GGGAGUUCUACAGUCCGACGAUCGCUUCGAUAUCCGCAUGCUAUUGACCACUGGCGCUGUGAACACAGGCUAAUGGACUUCAGAUACCAGGGCCCCGGGAUCACCUGGGUUAGCCUCUCCCACAGGAAGAUCCCUUACCCCUCAUCCCCUCUUCUUUUUGGUCCUUGGCUGGGUAGCAAAUUGGUGAGAAGAGCAGCCUAGUCUGUAAGAGUGCAGGGCAGCUGGAACCUUAGGCAGCUCCUCUCAUACCUACCGGCUCCACACCCUAACACUCUCCACCCUCUGCUCCAAACCAGUUCUUCUCUCUUGCGGUCGCACUAGUGUGGAAUUCUCGGGUGUCAAGG
B3: ENSMUSG00000028439.136|Fam219a (ssRNA)
RNA: GGGAGUUCUACAGUCCGACGAUCGCUUCGAUAUCCGCAUGCUAAACCAGUGCAUCUGUCUCUCUGCCUCAUCCCCACACCGCCCUGCCACCCCCAGUCUUCUGUCUAUUGGUUCCAGGCUGGAAGCAAGAGAUAAGGCUGGCCUCCUGUGCCCCAUUGCCAUUUCACCCUAGCUCAAAGUCCAGGAGCCAGGCUUCCAGAAAGGCUCUUCAAGAGCAAGCUUAAGGAAAUACAGUGAGCCAAGUGGCUGUAUGAUAUGGUAUGGUAUGGUAUGGUAUGGUAUGGUAUGGUAUGCACAUGUGUGCUCUUGCGGUCGCACUAGUGUGGAAUUCUCGGGUGUCAAGG
B4: ENSMUSG00000028439.152|Fam219a (ssRNA)
RNA: GGGAGUUCUACAGUCCGACGAUCGCUUCGAUAUCCGCAUGCUAGGCCUCCUGUGCCCCAUUGCCAUUUCACCCUAGCUCAAAGUCCAGGAGCCAGGCUUCCAGAAAGGCUCUUCAAGAGCAAGCUUAAGGAAAUACAGUGAGCCAAGUGGCUGUAUGAUAUGGUAUGGUAUGGUAUGGUAUGGUAUGGUAUGGUAUGCACAUGUGUGUGCAUGUGUGUGUGCCUGUGUGUGUGCGUGUGCGUGUGUGUAUGUGUGUGCGUGUGUGUGUGUGUGUGUUGUACCCGAGUGUGUGUUGAGCCUAUCCUCUUGCGGUCGCACUAGUGUGGAAUUCUCGGGUGUCAAGG
B5: ENSMUSG00000028439.150|Fam219a (ssRNA)
RNA: GGGAGUUCUACAGUCCGACGAUCGCUUCGAUAUCCGCAUGCUAAGAGAUAAGGCUGGCCUCCUGUGCCCCAUUGCCAUUUCACCCUAGCUCAAAGUCCAGGAGCCAGGCUUCCAGAAAGGCUCUUCAAGAGCAAGCUUAAGGAAAUACAGUGAGCCAAGUGGCUGUAUGAUAUGGUAUGGUAUGGUAUGGUAUGGUAUGGUAUGGUAUGCACAUGUGUGUGCAUGUGUGUGUGCCUGUGUGUGUGCGUGUGCGUGUGUGUAUGUGUGUGCGUGUGUGUGUGUGUGUGUUGUACCCGAGUGUGUCUCUUGCGGUCGCACUAGUGUGGAAUUCUCGGGUGUCAAGG
B6: ENSMUSG00000028439.148|Fam219a|134:138;144:178;183:190;193:202;205:214;216:220;222:238;240:257 (ssRNA)
RNA: GGGAGUUCUACAGUCCGACGAUCGCUUCGAUAUCCGCAUGCUAAGGCUGGAAGCAAGAGAUAAGGCUGGCCUCCUGUGCCCCAUUGCCAUUUCACCCUAGCUCAAAGUCCAGGAGCCAGGCUUCCAGAAAGGCUCUUCAAGAGCAAGCUUAAGGAAAUACAGUGAGCCAAGUGGCUCAUACAUAUGCAUACCAUACCAUACCAUACCAUACCAUACCAUACCACAACACACACCAACACACACACCCACACACACACCCACACCCACACACAUACACACACCCACACACACACACACACAUGUCUCUUGCGGUCGCACUAGUGUGGAAUUCUCGGGUGUCAAGG
B7: ENSMUSG00000028439.149|Fam219a (ssRNA)
RNA: GGGAGUUCUACAGUCCGACGAUCGCUUCGAUAUCCGCAUGCUAGAAGCAAGAGAUAAGGCUGGCCUCCUGUGCCCCAUUGCCAUUUCACCCUAGCUCAAAGUCCAGGAGCCAGGCUUCCAGAAAGGCUCUUCAAGAGCAAGCUUAAGGAAAUACAGUGAGCCAAGUGGCUGUAUGAUAUGGUAUGGUAUGGUAUGGUAUGGUAUGGUAUGGUAUGCACAUGUGUGUGCAUGUGUGUGUGCCUGUGUGUGUGCGUGUGCGUGUGUGUAUGUGUGUGCGUGUGUGUGUGUGUGUGUUGUACCCGACUCUUGCGGUCGCACUAGUGUGGAAUUCUCGGGUGUCAAGG
B8: ENSMUSG00000028439.151|Fam219a (ssRNA)
RNA: GGGAGUUCUACAGUCCGACGAUCGCUUCGAUAUCCGCAUGCUAAAGGCUGGCCUCCUGUGCCCCAUUGCCAUUUCACCCUAGCUCAAAGUCCAGGAGCCAGGCUUCCAGAAAGGCUCUUCAAGAGCAAGCUUAAGGAAAUACAGUGAGCCAAGUGGCUGUAUGAUAUGGUAUGGUAUGGUAUGGUAUGGUAUGGUAUGGUAUGCACAUGUGUGUGCAUGUGUGUGUGCCUGUGUGUGUGCGUGUGCGUGUGUGUAUGUGUGUGCGUGUGUGUGUGUGUGUGUUGUACCCGAGUGUGUGUUGAGCUCUUGCGGUCGCACUAGUGUGGAAUUCUCGGGUGUCAAGG
B9: ENSMUSG00000061578.707|Ksr2|13:17 (ssRNA)
RNA: GGGAGUUCUACAGUCCGACGAUCGCUUCGAUAUCCGCAUGCUACCUGUAGUCUCUACACACAUCUUCUUCUAAGACCACUAAUAACACCGCCUUUCUCCUUGAUCCGGGCCUCAGACCUCUUCAGAGAUUCUUUCUCUGAAUGUACGUGGGGGACUCCAACAGAUGUUGGGAGAAGACUCAAUAUGAGCAUACGGGGUCAUUGUUCAAUCCUGUAUCAAGACCUUGGAGUUGUCUAAGGCUGUGGGUUUUAAAUACCUGCUGCAGGCCUCCCAUCUCUGGCUCUUUGUUUCCACUCUGGCCCACUCUUGCGGUCGCACUAGUGUGGAAUUCUCGGGUGUCAAGG

Target: TDP-43 (Homo sapiens, UniProt Q13148 1-414)
Sequence (Q13148 whole entry): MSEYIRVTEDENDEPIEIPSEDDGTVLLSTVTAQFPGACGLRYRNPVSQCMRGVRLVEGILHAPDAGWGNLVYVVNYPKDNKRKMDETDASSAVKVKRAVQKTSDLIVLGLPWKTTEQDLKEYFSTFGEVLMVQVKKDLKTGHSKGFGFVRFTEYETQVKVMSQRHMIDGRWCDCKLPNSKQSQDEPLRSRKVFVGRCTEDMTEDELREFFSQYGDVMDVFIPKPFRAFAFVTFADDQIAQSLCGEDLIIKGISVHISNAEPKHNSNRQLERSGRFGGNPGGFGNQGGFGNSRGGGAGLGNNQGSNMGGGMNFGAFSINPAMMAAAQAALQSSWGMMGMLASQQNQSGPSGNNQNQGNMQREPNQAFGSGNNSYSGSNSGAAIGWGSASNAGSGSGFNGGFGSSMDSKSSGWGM
Assay: RNA Bind-n-Seq with designed 260-mer pool; 25 mM Tris-HCl, 150 mM KCl, 3 mM MgCl2, BSA (printed 500 mg/mL), 20 units/mL SUPERase IN; pH not stated; 500 nM RNA pool, 1 h, 4 C; TDP-43 5, 50, 500 nM; high values mean tight binding
Conditions: protein: recombinant; tags: SBP (GST cleaved off with PreScission; pGEX-GST-SBP)
Method in brief: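 Recombinant SBP-tagged TDP-43 at 5, 50 or 500 nM was captured on streptavidin beads, then incubated 1 h at 4 °C with 500 nM of an in vitro-transcribed 260-nt 3′ UTR oligo pool in 25 mM Tris-HCl, 150 mM KCl, 3 mM MgCl2, BSA and SUPERase IN. Bound RNA was washed, eluted with biotin, reverse transcribed, PCR-amplified and sequenced. Binding is R, each oligo's mapped-read-normalized abundance in the bound sample divided by its abundance in input. Duplicates used two independent protein batches.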

Binder	binding signal
B1	1 R (bound/input frequency ratio)
B2	1.04 R (bound/input frequency ratio)
B3	1.84 R (bound/input frequency ratio)
B4	7.8 R (bound/input frequency ratio)
B5	7.17 R (bound/input frequency ratio)
B6	4.64 R (bound/input frequency ratio)
B7	6.67 R (bound/input frequency ratio)
B8	6.07 R (bound/input frequency ratio)
B9	0.284 R (bound/input frequency ratio)
